Assay results from paper PMC4336329 (PLoS ONE, 2015).
The campaign covered roughly 310,000 compounds. About 14,000 (4.5%) showed an effect of 50% or more. The effect is printed as a negative number. The list comes from a sample in which strong results are over-represented; it also holds similar structures and randomly drawn compounds.

Biological target: human ether-à-go-go-related gene (hERG) potassium channel (human, UniProt Q12809)
Experiment: primary screen, population patch clamp on CHO cells stably expressing hERG; higher = less effect of the substance
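Also: peak tail current of the secondary pulse compared with the same well before compound.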

Chain of human ether-à-go-go-related gene (hERG) potassium channel (Q12809 whole entry, looked up): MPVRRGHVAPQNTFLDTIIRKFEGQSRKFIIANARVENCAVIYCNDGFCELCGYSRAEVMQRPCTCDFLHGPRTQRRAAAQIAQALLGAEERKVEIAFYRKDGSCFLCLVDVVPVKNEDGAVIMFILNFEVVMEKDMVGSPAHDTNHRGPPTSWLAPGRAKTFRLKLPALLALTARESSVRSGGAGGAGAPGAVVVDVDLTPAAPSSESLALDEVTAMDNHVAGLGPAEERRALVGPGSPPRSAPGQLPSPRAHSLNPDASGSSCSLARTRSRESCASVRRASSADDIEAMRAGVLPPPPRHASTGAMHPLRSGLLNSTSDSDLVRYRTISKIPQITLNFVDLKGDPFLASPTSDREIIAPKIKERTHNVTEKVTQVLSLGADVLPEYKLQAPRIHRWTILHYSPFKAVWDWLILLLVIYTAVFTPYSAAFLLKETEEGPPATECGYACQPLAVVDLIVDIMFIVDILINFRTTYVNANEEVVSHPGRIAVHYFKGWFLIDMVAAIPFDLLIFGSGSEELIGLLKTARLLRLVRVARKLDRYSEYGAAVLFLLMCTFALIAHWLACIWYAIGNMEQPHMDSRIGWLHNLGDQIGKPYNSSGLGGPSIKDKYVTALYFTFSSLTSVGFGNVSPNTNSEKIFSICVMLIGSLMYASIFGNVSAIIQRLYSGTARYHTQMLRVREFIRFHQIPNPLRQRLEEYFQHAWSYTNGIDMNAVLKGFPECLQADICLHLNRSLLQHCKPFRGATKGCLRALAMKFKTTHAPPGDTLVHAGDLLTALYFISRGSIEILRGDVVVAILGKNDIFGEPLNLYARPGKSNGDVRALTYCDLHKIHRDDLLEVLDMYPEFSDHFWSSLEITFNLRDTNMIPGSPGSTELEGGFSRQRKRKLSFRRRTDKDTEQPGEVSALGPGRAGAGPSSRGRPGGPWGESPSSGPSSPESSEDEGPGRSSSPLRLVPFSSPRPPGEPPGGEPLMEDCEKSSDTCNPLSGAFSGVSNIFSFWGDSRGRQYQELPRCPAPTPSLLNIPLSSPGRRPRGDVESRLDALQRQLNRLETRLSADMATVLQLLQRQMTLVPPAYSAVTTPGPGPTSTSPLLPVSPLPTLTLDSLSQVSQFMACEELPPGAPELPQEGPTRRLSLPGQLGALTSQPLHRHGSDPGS

Row | SMILES | hERG current change (%, negative = inhibition) at 10uM [%]
1 | Cc1ccc(OCc2cc(C(=O)NCc3cn4ccccc4n3)no2)cc1C | -38.7
2 | CC(C)(C)C1c2[nH]c3ccccc3c2CCN1CCCn1cccn1 (centres unmarked) | -19.5
3 | Cc1nnc(SCC(=O)NC2CCCc3c2cnn3-c2ccccc2F)o1 (centres unmarked) | 20.5
4 | Fc1ccc(Oc2nnnn2-c2ccccc2)cc1 | 44.8
5 | COc1ccc(-n2c(-c3ccc(Cl)cc3)c[n+]3c2CCCCC3)cc1.[Br-] | -29.8
6 | O=C(c1ccc2c(c1)OCO2)C1CCCN(C(=O)C2CCOCC2)C1 (centres unmarked) | 7.74
7 | CCc1ccc(N(C(=O)c2csnn2)C(C(=O)NC(C)(C)C)c2cccnc2)cc1 (centres unmarked) | 4.59
8 | CC1Cc2ccccc2N1C(=O)c1cc2sccc2n1Cc1ccc(F)cc1 (centres unmarked) | 12.3
9 | O=C(CCCC(=O)c1ccc(F)cc1)c1ccc(F)cc1 | -25.8
10 | CCOc1cc(S(=O)(=O)NCCCn2ccnc2)ccc1Cl | -64
11 | CCc1ccc(S(=O)(=O)N2CCCC(N3CCN(c4ccc(OC)cc4)CC3)C2)cc1 (centres unmarked) | -65.4
12 | COc1ccccc1OCCC(=O)OCC(=O)Nc1cc(S(=O)(=O)N(C)C)ccc1Cl | -6.26
13 | CCOC(=O)C1(Cc2ccccc2)CCN(C2Cc3ccccc3C2)CC1 | -66.4
14 | Cc1ccc2c(c1)NC(=O)C(CC(=O)NCCN(CC(C)C)CC(C)C)O2 (centres unmarked) | -24.7
15 | O=C(NC1CN2CCC1CC2)c1ccc(-c2ccc([N+](=O)[O-])cc2)o1 (centres unmarked) | -64
16 | O=C(CSc1ncn(-c2ccccc2)n1)c1cccs1 | -3.5
17 | O=C(COc1ccccc1)N1CCN(c2ccc([N+](=O)[O-])c(N3CCCCC3)c2)CC1 | -13.6
18 | Cc1nn2c(NCCCn3ccnc3)cc(C(C)C)nc2c1-c1ccccc1 | -23.5
19 | Cc1cc(C)n(-c2nc(C)nc(N)n2)n1 | 10.3
20 | COc1ccccc1CNC(=O)Cn1ccc2cc(S(=O)(=O)N3CCCC3)ccc21 | -3.32
21 | CCN(CC)CCn1c2c(c(SCC(=O)Nc3cc(C)ccc3C)nc1=O)CCC2 | -61
22 | COc1ccc(C(=O)COC(=O)CCCC(=O)NC2CCCCC2)cc1 | 2.77
23 | CCOc1ccccc1C1CC(c2ccc(F)cc2)Nc2nc(N)nn21 (centres unmarked) | -48.1
24 | COc1ccc(/C=C/C(=O)N2CCCc3ccccc32)cc1 | -16.8
25 | O=C(c1cccc(Br)c1)N1CCN(C2=NS(=O)(=O)c3ccccc32)CC1 | -65.8
26 | O=C(NCCN1CCCCCC1)c1ccc(CS(=O)(=O)c2ccc(Br)cc2)o1 | -57.4
27 | O=C(Oc1ccc(-c2nc(-c3ccccn3)no2)cc1)c1ccccc1 | 7.73

Row | SMILES | hERG current change (%, negative = inhibition) at 10uM [%]
28 | Cc1ccc(S(=O)(=O)N2CCC(C(=O)Nc3ccc(C(C)C)cc3)CC2)cc1 | -11.5
29 | COc1ccc(CCNC(=O)c2ccc3c(=O)n(Cc4ccco4)c(=S)[nH]c3c2)cc1OC | 17.2
30 | Cc1ccc(OCc2cc(C(=O)N3CCC(C(O)C(C)C)CC3)no2)cc1C (centres unmarked) | -23.1
31 | CCC(C)(C)NC(=O)c1ccc2c(c1)S(=O)(=O)c1ccccc1C2=O | -16.8
32 | Cl.Clc1cccc(Cl)c1CNC1CCCC1 | 13.5
33 | Cc1noc(C)c1COc1ccc(CC(=O)NC2CCCCCC2)cc1 | 39.5
34 | O=C(NCCCn1ccnc1)/C(=C/c1ccccc1)NC(=O)c1ccccc1 | -70.3
35 | O=C(Nc1cccc(S(=O)(=O)N2CCOCC2)c1)C1=NN(c2ccccc2)C(=O)CC1 | -42.9
36 | Cc1c[n+](CC(=O)c2ccccc2)cs1.[Br-] | 22
37 | C[C@]12CC[C@H]3[C@@H](CC[C@]4(O)C[C@@H](O)CC[C@]34C=O)[C@@]1(O)CC[C@@H]2C1=CC(=O)OC1 | 14
38 | CCS(=O)(=O)Nc1ccc(C2=NN(C(=O)c3ccco3)C(c3ccc(C)cc3)C2)cc1 (centres unmarked) | -21
39 | CC(C)=CCCC1=CCC(/C=N/NC(N)=O)C(C)C1 (centres unmarked) | 9
40 | CCN1CCCC1CNC(=O)c1cc(OC)c(OC)c(OC)c1 (centres unmarked) | 12.8
41 | Cc1ccc(OC(C)C(=O)N2CC(=O)Nc3ccccc32)cc1 (centres unmarked) | -67.7
42 | COc1ccc(S(=O)(=O)N2CCOCC2)c(C)c1C | 5.99
43 | COc1cc(C(=O)N2CCN(C(=O)COc3ccc4ccccc4c3)CC2)cc(OC)c1OC | -73
44 | Cc1ccc(-c2nnn(CC(=O)N(Cc3ccc(F)cc3)C(C(=O)NC3CCCC3)c3ccncc3)n2)o1 (centres unmarked) | -12.4
45 | CCOC(=O)N1CCC(N2C(=O)c3ccccc3C2Nc2ccc(S(=O)(=O)N(CC)CC)cc2)CC1 (centres unmarked) | -62.6
46 | CC1CCN(S(=O)(=O)c2ccc(NC(=O)C3CSC4(C)CCC(=O)N34)cc2)CC1 (centres unmarked) | -6.34
47 | CS(=O)(=O)c1ccc(C(=O)NCCN2C(=O)S/C(=C\c3cccnc3)C2=O)cc1[N+](=O)[O-] | 1.32
48 | Cc1oc(-c2cccc(Cl)c2)nc1CN1CCC(C(=O)N2CCN(c3ccccn3)CC2)CC1 | -68.5
49 | CC(=O)n1cc([C@@H]2C=C(C(=O)N3CCOCC3)O[C@H](OCCCCO)C2)c2ccccc21 | -51.6
50 | C[n+]1cn(Cc2ccc(C#N)cc2)c2ccccc21.[Cl-] | 2.75
51 | Nc1ccccc1SC1CC(=O)N(c2ccc3c(c2)OCO3)C1=O (centres unmarked) | 14.7
52 | CO/N=C(\N)c1nonc1N | 0.407
53 | Cc1ccc(S(=O)(=O)N2CCC(C(=O)NCCc3ccccc3)CC2)cc1 | -0.42
